Laboratory results as given in the supplement of paper PMC11732987, “Enantioselective OTUD7B fragment discovery through chemoproteomics screening and high-throughput optimisation” (Communications Chemistry, 2025).

Experiments:
Assay in all cases: log2 ratio of Biotin-Ahx-Ub-VS probe labelling (fragment/DMSO); higher = less target engagement (more negative = stronger competition), active = hit call of the paper (q ≤ 0.05, log2 ratio ≤ -1)
Details in all cases: compound concentration: 200 uM; treatment time: 3 h
[1] = biological target: T1, ALG13 (UniProt Q9NP73)
T1 sequence (whole entry): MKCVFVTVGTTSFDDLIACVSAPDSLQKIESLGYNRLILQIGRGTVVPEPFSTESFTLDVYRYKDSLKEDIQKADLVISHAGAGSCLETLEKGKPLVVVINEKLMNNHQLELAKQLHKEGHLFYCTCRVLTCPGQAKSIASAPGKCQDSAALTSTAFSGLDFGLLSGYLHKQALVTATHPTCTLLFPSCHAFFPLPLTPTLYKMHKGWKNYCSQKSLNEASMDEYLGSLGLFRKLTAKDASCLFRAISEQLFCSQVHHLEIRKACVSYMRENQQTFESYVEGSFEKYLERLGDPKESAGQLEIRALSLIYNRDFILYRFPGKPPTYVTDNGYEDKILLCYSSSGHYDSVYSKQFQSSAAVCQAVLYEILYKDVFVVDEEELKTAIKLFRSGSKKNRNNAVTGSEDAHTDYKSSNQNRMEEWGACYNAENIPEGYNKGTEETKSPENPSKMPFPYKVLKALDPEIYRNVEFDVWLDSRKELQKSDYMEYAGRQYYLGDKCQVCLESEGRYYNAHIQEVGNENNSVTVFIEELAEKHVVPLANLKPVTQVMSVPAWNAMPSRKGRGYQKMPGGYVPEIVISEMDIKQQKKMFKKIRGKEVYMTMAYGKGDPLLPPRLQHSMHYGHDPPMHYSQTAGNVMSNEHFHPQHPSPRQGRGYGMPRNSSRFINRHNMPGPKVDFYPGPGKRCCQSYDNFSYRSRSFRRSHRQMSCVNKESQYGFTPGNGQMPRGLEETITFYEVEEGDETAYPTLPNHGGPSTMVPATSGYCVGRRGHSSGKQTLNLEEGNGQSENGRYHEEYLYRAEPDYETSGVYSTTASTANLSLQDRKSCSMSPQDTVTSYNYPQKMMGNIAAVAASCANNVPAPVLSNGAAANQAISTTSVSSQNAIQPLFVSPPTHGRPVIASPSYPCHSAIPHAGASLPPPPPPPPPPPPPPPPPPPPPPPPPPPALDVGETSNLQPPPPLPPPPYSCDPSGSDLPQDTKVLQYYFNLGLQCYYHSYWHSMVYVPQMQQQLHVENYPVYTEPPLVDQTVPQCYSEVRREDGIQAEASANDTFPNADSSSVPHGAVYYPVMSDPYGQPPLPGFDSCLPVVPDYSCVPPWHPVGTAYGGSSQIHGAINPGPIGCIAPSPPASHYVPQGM
In short: (§1)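 Triplicate samples of HEK293T lysate, 495 µg each, received fragment at 200 µM or vehicle for 3 h, followed by Biotin-Ahx-Ub-VS (0.5 µM final) for 1 h. After NeutrAvidin enrichment of labelled DUBs and LysC/trypsin digestion, peptides were run by diaPASEF LC-MS/MS. The values are average log2 fragment/vehicle ratios from global-median-normalised Spectronaut label-free quantities, tested by unpaired t-test on proteins having ≥2 unique peptides.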

[2] = biological target: ATXN3 (UniProt P54252)
Chain of ATXN3 (P54252 whole entry): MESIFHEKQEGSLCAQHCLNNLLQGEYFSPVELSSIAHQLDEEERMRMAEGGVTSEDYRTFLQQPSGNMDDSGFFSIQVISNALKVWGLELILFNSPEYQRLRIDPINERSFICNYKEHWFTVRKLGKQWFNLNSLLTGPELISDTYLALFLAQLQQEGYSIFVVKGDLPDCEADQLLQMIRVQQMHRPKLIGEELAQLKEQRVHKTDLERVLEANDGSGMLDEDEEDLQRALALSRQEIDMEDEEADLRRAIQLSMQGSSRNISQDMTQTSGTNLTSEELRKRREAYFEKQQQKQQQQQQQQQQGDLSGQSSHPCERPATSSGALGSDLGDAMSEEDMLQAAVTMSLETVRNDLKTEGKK
In short: as §1

[3] = biological target: T2, BAP1 (UniProt Q92560)
T2 sequence (whole entry): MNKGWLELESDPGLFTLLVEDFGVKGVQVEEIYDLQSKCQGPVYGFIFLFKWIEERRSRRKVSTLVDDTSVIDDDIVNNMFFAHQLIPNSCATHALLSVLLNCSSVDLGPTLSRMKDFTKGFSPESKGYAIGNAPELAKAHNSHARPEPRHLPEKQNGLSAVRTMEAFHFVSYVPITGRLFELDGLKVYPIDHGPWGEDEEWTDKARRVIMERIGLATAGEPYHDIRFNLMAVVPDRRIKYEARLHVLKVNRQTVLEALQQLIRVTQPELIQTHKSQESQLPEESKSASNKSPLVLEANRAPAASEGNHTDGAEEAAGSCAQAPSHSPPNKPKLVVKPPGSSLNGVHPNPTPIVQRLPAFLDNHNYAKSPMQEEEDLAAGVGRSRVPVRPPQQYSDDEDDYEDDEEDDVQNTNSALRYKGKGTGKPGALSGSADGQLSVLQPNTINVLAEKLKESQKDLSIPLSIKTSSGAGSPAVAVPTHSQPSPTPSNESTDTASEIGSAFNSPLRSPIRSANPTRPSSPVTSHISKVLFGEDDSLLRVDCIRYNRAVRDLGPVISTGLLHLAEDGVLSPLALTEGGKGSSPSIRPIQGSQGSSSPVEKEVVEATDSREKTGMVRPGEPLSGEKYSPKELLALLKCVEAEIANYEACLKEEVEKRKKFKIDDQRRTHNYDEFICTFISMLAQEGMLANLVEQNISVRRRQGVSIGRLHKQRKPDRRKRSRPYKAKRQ
In short: as §1

[4] = biological target: EIF3F (UniProt O00303)
Chain of EIF3F (O00303 whole entry): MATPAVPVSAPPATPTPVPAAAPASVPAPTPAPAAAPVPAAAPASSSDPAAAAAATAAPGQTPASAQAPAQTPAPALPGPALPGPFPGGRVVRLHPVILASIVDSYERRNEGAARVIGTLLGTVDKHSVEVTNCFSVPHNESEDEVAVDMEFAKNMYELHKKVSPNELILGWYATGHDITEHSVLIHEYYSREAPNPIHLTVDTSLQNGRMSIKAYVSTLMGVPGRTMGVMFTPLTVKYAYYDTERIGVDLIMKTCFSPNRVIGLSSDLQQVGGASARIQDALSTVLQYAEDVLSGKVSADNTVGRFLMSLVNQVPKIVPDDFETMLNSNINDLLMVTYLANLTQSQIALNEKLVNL
In short: as §1

[5] = biological target: EIF3H (UniProt O15372)
Chain of EIF3H (O15372 whole entry): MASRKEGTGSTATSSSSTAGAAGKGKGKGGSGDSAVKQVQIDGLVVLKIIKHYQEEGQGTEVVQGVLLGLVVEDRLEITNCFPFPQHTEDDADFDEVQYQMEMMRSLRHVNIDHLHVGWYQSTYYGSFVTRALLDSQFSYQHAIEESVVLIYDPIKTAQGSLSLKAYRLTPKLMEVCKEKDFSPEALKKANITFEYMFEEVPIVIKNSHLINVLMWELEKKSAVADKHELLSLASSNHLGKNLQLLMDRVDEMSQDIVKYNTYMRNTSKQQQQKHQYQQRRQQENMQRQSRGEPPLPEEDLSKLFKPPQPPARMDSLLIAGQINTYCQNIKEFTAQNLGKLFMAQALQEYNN
In short: as §1

[6] = biological target: T3, FAM105A (UniProt Q9NUU6)
T3 sequence (whole entry): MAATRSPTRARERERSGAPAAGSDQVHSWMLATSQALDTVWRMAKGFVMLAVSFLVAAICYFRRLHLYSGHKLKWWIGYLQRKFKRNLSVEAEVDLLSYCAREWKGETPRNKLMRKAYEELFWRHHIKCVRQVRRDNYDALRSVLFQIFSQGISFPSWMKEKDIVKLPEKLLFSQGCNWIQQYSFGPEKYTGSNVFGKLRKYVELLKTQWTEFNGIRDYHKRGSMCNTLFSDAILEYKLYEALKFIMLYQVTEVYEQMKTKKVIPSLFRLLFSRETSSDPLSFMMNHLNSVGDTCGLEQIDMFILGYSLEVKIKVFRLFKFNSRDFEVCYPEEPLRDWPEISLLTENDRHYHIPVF
In short: as §1

[7] = biological target: OTUB1 (UniProt Q96FW1)
Chain of OTUB1 (Q96FW1 whole entry): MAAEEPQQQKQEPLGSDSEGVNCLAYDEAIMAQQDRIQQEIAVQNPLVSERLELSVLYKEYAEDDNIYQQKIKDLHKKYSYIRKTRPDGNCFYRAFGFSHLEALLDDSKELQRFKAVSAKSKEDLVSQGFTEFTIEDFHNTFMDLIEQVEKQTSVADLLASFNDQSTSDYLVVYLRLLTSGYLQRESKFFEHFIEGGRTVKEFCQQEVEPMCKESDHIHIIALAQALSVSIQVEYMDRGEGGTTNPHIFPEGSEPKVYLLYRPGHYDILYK
In short: as §1

[8] = biological target: T4, OTUD4 (UniProt Q01804)
T4 sequence (whole entry): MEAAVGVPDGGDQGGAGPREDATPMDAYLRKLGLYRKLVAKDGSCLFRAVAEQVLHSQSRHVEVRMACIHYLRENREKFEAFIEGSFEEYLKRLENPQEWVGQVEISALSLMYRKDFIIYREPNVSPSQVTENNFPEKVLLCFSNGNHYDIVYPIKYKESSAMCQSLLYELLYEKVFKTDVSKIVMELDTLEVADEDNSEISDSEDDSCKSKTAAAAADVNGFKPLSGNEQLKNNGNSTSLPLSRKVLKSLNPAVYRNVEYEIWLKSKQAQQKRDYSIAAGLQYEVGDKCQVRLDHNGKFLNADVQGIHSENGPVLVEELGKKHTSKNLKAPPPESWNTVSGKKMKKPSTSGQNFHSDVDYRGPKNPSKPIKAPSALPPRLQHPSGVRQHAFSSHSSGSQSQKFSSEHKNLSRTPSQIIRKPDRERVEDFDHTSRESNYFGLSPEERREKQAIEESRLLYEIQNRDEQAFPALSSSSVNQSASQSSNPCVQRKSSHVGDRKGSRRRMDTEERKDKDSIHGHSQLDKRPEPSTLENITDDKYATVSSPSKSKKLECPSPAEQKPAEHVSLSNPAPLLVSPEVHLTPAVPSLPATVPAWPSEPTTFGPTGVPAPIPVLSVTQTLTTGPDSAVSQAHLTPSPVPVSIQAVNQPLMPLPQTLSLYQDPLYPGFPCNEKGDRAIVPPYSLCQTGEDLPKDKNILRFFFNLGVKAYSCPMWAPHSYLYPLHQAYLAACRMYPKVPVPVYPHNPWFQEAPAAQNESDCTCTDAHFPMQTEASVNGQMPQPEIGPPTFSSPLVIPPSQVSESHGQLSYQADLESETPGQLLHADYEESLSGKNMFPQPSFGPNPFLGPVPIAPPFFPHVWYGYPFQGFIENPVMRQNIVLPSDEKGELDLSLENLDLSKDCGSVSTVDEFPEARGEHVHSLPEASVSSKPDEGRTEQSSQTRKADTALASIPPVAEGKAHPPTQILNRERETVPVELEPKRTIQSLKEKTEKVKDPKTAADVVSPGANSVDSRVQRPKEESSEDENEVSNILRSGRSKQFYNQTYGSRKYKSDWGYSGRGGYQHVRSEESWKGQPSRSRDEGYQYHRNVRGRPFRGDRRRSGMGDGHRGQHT
In short: as §1

[9] = biological target: T5, OTUD5 (UniProt Q96G74)
T5 sequence (whole entry): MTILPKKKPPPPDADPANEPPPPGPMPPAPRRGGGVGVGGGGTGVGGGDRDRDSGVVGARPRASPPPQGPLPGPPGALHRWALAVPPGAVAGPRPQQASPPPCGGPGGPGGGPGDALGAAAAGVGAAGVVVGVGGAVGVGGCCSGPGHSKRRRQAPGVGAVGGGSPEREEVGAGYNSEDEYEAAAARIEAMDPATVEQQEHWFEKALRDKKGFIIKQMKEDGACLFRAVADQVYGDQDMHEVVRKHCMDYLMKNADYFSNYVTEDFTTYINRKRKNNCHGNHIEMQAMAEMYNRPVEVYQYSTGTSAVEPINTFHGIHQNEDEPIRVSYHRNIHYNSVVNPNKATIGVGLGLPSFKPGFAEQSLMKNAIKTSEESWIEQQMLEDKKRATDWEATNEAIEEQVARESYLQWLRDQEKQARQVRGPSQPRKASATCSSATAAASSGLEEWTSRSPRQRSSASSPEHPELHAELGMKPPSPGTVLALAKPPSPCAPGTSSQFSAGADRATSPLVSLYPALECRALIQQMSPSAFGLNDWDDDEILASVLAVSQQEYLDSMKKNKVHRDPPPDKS
In short: as §1

Measured: log2 ratio of Biotin-Ahx-Ub-VS probe labelling

Cn1cc(CN(Cc2ccc(Cl)cc2)C(=O)CCl)cn1
inactive: [1] -0.382 | [2] -0.833 | [3] -0.944 | [4] -0.0957 | [5] 0.132 | [6] -0.189 | [7] -0.095 | [8] 0.0527 | [9] -0.592
